Assay results published in PubChem BioAssay AID1159580 (chemical genetic matrix, 2015).
The whole screen tested about 5,500 compounds, of which about 2,000 (36%) were called active. Roughly 18% stayed inconclusive and do not appear here. Rule as the data show it: active = normalized growth mostly below about 0.91 (no sharp cut-off); inconclusive = no clear call, values can overlap the other calls; inactive = mostly above about 0.92. This is one part of the list.

Assay: chemical genetic growth profiling, strain panel (AID 1159580);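 also: tested at 20 µM; growth read once vehicle control cultures reached saturation at 30 °C; 1 = growth at the plate median or of vehicle wells; lower values mean less growth of the strain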
Details: growth OD

Measured: normalized growth

CC1(C)C(=O)[C@@H]2O[C@@H]2[C@@]2(C)C1C[C@@H](O)[C@]1(C)C2CC[C@@]2(C)[C@H](c3ccoc3)OC(=O)C3OC321 (some centres not stated)
inactive: S. cerevisiae deletion strains, locus YJL187C, strain SWE1, active compounds read low 0.994 | S. cerevisiae deletion strains, locus YJR043C, strain POL32, active compounds read low 0.998 | S. cerevisiae deletion strains, locus YJR066W, strain TOR1, active compounds read low 0.926 | S. cerevisiae deletion strains, locus YKL009W, strain mrt4, active compounds read low 1.02 | S. cerevisiae deletion strains, locus YKL068W, active compounds read low 0.993 | S. cerevisiae deletion strains, locus YKL085W, strain MDH1 (second series), active compounds read low 0.997 | S. cerevisiae deletion strains, locus YKL085W, strain MDH1, active compounds read low 0.997 | S. cerevisiae deletion strains, locus YKL160W, strain elf1, active compounds read low 0.998 | S. cerevisiae deletion strains, locus YKR001C, strain vps1, active compounds read low 0.979 | S. cerevisiae deletion strains, locus YKR026C, strain gcn3, active compounds read low 0.995 | S. cerevisiae deletion strains, locus YKR091W, strain srl3, active compounds read low 0.992 | S. cerevisiae deletion strains, locus YLL001W, strain dnm1, active compounds read low 0.99 | S. cerevisiae deletion strains, locus YLL026W, active compounds read low 0.99 | S. cerevisiae deletion strains, locus YLL041C, strain sdh2, active compounds read low 0.999 | S. cerevisiae deletion strains, locus YLR027C, strain aat2, active compounds read low 0.984 | S. cerevisiae deletion strains, locus YLR039C, strain RIC1, active compounds read low 1.11 | S. cerevisiae deletion strains, locus YLR058C, strain SHM2, active compounds read low 0.997 | S. cerevisiae deletion strains, locus YLR102C, strain apc9, active compounds read low 0.987 | S. cerevisiae deletion strains, locus YLR113W, strain HOG1, active compounds read low 1.01 | S. cerevisiae deletion strains, locus YLR221C, strain rsa3, active compounds read low 0.999 | S. cerevisiae deletion strains, locus YLR258W, strain gsy2, active compounds read low 1.02 | S. cerevisiae deletion strains, locus YLR262C, strain YPT6 (second series), active compounds read low 0.973 | S. cerevisiae deletion strains, locus YLR268W, strain sec22, active compounds read low 0.987 | S. cerevisiae deletion strains, locus YLR320W, strain mms22, active compounds read low 0.998 | S. cerevisiae deletion strains, locus YLR330W, strain CHS5, active compounds read low 1 | S. cerevisiae deletion strains, locus YLR342W, strain FKS1 (second series), active compounds read low 0.992 | S. cerevisiae deletion strains, locus YLR342W, strain FKS1, active compounds read low 0.999 | S. cerevisiae deletion strains, locus YLR357W, strain rsc2, active compounds read low 0.968 | S. cerevisiae deletion strains, locus YLR370C, strain arc18, active compounds read low 0.995 | S. cerevisiae deletion strains, locus YLR371W, strain rom2, active compounds read low 0.982 | S. cerevisiae deletion strains, locus YLR384C, strain iki3, active compounds read low 1.02 | S. cerevisiae deletion strains, locus YLR418C, strain cdc73, active compounds read low 0.919 | S. cerevisiae deletion strains, locus YML016C, strain PPZ1, active compounds read low 1.01 | S. cerevisiae deletion strains, locus YML032C, strain rad52, active compounds read low 0.994 | S. cerevisiae deletion strains, locus YML120C, strain ndi1, active compounds read low 1 | S. cerevisiae deletion strains, locus YML124C, strain tub3, active compounds read low 0.996 | S. cerevisiae deletion strains, locus YMR058W, strain fet3, active compounds read low 1 | S. cerevisiae deletion strains, locus YMR078C, strain ctf18, active compounds read low 0.994 | S. cerevisiae deletion strains, locus YMR125W, strain sto1, active compounds read low 1 | S. cerevisiae deletion strains, locus YMR129W, active compounds read low 1 | S. cerevisiae deletion strains, locus YMR205C, strain PFK2, active compounds read low 0.999 | S. cerevisiae deletion strains, locus YMR223W, strain ubp8, active compounds read low 0.979 | S. cerevisiae deletion strains, locus YMR231W, strain pep5, active compounds read low 0.98 | S. cerevisiae deletion strains, locus YMR263W, strain SAP30, active compounds read low 0.974 | S. cerevisiae deletion strains, locus YMR307W, strain GAS1, active compounds read low 0.938 | S. cerevisiae deletion strains, locus YNL067W, strain RPL9B, active compounds read low 0.982 | S. cerevisiae deletion strains, locus YNL071W, strain lat1, active compounds read low 0.998 | S. cerevisiae deletion strains, locus YNL183C, strain NPR1, active compounds read low 0.951 | S. cerevisiae deletion strains, locus YNL209W, strain ssb2, active compounds read low 1.01 | S. cerevisiae deletion strains, locus YNL233W, strain BNI4, active compounds read low 0.99 | S. cerevisiae deletion strains, locus YNL248C, strain rpa49, active compounds read low 0.991 | S. cerevisiae deletion strains, locus YNL250W, strain rad50, active compounds read low 0.982 | S. cerevisiae deletion strains, locus YNL271C, strain bni1, active compounds read low 0.989 | S. cerevisiae deletion strains, locus YNL298W, strain CLA4, active compounds read low 0.971 | S. cerevisiae deletion strains, locus YNL307C, strain MCK1, active compounds read low 0.967 | S. cerevisiae deletion strains, locus YNL322C, strain KRE1 (second series), active compounds read low 1 | S. cerevisiae deletion strains, locus YNR049C, strain mso1, active compounds read low 1.01 | S. cerevisiae deletion strains, locus YNR052C, strain pop2, active compounds read low 0.964 | S. cerevisiae deletion strains, locus YOL006C, strain TOP1, active compounds read low 0.992 | S. cerevisiae deletion strains, locus YOL012C, strain htz1 0.956 | S. cerevisiae deletion strains, locus YOL147C, strain pex11, active compounds read low 0.988 | S. cerevisiae deletion strains, locus YOR001W, strain rrp6, active compounds read low 1.02 | S. cerevisiae deletion strains, locus YOR061W, strain CKA2, active compounds read low 1.01 | S. cerevisiae deletion strains, locus YOR069W, strain VPS5, active compounds read low 1 | S. cerevisiae deletion strains, locus YOR070C, strain gyp1, active compounds read low 0.992 | S. cerevisiae deletion strains, locus YOR080W, strain dia2, active compounds read low 0.988 | S. cerevisiae deletion strains, locus YOR083W, strain WHI5, active compounds read low 0.992 | S. cerevisiae deletion strains, locus YOR106W, strain vam3, active compounds read low 0.995 | S. cerevisiae deletion strains, locus YOR136W, strain idh2, active compounds read low 0.975 | S. cerevisiae deletion strains, locus YOR144C, strain elg1, active compounds read low 0.985 | S. cerevisiae deletion strains, locus YOR184W, strain ser1, active compounds read low 0.978 | S. cerevisiae deletion strains, locus YOR231W, strain MKK1, active compounds read low 0.983 | S. cerevisiae deletion strains, locus YOR265W, strain rbl2, active compounds read low 0.983 | S. cerevisiae deletion strains, locus YOR270C, strain vph1, active compounds read low 0.946 | S. cerevisiae deletion strains, locus YOR290C, strain snf2, active compounds read low 0.968 | S. cerevisiae deletion strains, locus YOR316C, strain cot1, active compounds read low 0.992 | S. cerevisiae deletion strains, locus YPL051W, strain arl3, active compounds read low 0.986 | S. cerevisiae deletion strains, locus YPL078C, strain atp4, active compounds read low 1.01 | S. cerevisiae deletion strains, locus YPL106C, strain sse1, active compounds read low 1 | S. cerevisiae deletion strains, locus YPL240C, strain hsp82, active compounds read low 1.01 | S. cerevisiae deletion strains, locus YPL256C, strain CLN2, active compounds read low 0.952 | S. cerevisiae deletion strains, locus YPR119W, strain clb2, active compounds read low 0.982 | S. cerevisiae deletion strains, locus YPR141C, strain kar3, active compounds read low 0.992 | S. cerevisiae deletion strains, locus YPR163C, strain tif3, active compounds read low 0.979 | S. cerevisiae deletion strains, locus YPR167C, strain met16, active compounds read low 0.982 | S. cerevisiae deletion strains, strain wtn01, active compounds read low 0.999 | S. cerevisiae strains, strain wild type, active compounds read low 0.994
